Screening data deposited in PubChem BioAssay by Broad Institute.
SUMO Mot1 rescue – blocks SUMOylation pathway, rescuing yeast Mot1-301 growth; growth rescue, % at 18.8 µM; S. cerevisiae Mot1-301 growth rescue, ATP luminescence, 38.5C; percent above DMSO median, 100 means doubled; 320,000 compounds, 1% hits; AID 2716;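 active means every valid replicate shows activation above 250% relative to neutral control wells; inactive means the rest, any valid replicate at or below 250%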;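 further: OY570 slx delta 5 strain wells were the positive control but not used for scaling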
NSD2 HMT inh – blocks human histone methyltransferase NSD2; inhibition, % at 12.5 µM; O96028; AID 743445; NSD2 peptide methylation, AlphaScreen, 120 min; 310,000 compounds, 0.54% hits; in the data active means inhibition above about 50%
CDK5 inh – CDK5/p35 (human) kinase inhibition. AID 488839. Recombinant CDK5/p35, ADP-Glo luminescence, 60 min. 330,000 compounds, 0.01% hits. inhibition, % at 10 µM. Q00535+Q15078;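 active means highest replicate inhibition of at least 50% and at least 75% of replicates reaching 50%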;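 further: plate controls were DMSO neutral control for no effect and GW8510 at 10 µM for full effect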
CASP6 VEID inh – inhibitors of human caspase-6 | P55212 | purified caspase-6, Z-VEID-R110 cleavage fluorescence | inhibition, % at 12.5 µM | 350,000 compounds, 0.53% hits | AID 686996;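 active means mean inhibition across replicates at least about 35%, with every replicate also reaching that limit, limit read from the data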;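 further: 0% = median of neutral control wells and 100% = no fluorescence left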
Target sequence (P55212 24-179 limits assumed): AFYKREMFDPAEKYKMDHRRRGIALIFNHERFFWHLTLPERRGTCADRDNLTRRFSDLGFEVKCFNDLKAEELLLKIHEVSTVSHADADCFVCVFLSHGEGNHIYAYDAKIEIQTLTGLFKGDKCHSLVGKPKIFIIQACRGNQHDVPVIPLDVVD
Target sequence (P55212 194-293 limits assumed): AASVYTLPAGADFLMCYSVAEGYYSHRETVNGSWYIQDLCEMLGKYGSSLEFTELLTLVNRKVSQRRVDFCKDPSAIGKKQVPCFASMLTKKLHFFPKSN
ALR H2O2 inh – blocks human ALR sulfhydryl oxidase activity | purified ALR, DTT oxidation, H2O2 HRP-luminol luminescence | inhibition, % (test concentration not listed) | 290,000 compounds, 3.8% hits;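 active means mean replicate inhibition above about 79%, with every replicate also reaching it, limit read from the data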
Target sequence (P55789 whole entry, looked up): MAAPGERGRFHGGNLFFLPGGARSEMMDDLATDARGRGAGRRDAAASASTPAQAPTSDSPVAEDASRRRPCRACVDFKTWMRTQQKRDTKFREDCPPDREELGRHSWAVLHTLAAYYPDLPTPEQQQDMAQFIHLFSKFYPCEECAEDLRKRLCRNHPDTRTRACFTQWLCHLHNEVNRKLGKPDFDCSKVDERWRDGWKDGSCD
N-glyco inh – N-linked glycosylation inhibition | D54 ERlucT glycosylation luciferase reporter, 24 h; percent of 100 nM tunicamycin response | reporter increase, % at 12.5 µM | 360,000 compounds, 0.23% hits;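 active means mean luciferase reporter signal, scaled so untreated is 0 and the glycosylation-blocking control 100, at or above a set limit in every replicate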;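 further: luciferase carries N-glycosylation sites so blocking glycosylation raises the light; 0% = median of neutral control wells and 100% = median of 100 nM tunicamycin wells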
The depositor's hits bear a star. Hits are enriched below; roughly 3.9% of the tested compounds scored in any of these assays.

Results for COC(=O)c1ccccc1OCC(=O)N1CCN(c2ccc(OC)cc2)CC1 ?
SUMO Mot1 rescue: 18; NSD2 HMT inh: -1; CDK5 inh: 0; ALR H2O2 inh: 88*; N-glyco inh: 0

Results for COc1ccc(N2CCN(C(=O)C3(S(=O)(=O)c4ccc(C)cc4)CC3)CC2)cc1 ?
SUMO Mot1 rescue: 4; NSD2 HMT inh: 6; CDK5 inh: -11; CASP6 VEID inh: 0; ALR H2O2 inh: 86*; N-glyco inh: -2

How did CN(C)c1ccc(NC(=O)COC(=O)c2cc(=O)c3ccccc3o2)cc1 do in these assays?
SUMO Mot1 rescue: 17; NSD2 HMT inh: 1; CDK5 inh: 1; CASP6 VEID inh: -1; ALR H2O2 inh: 99*; N-glyco inh: 1

What do the screens show for `Cc1ccccc1NC(=O)OCc1cn(-c2ccc(Cl)cc2)nn1`?
NSD2 HMT inh: -3; CDK5 inh: -1; ALR H2O2 inh: -11; N-glyco inh: 0

What do the screens show for `C[C@@H]1CN([C@@H](C)CO)C(=O)c2cccc(NC(=O)C3CCCCC3)c2O[C@@H]1CN(C)C`?
CASP6 VEID inh: 0

What do the screens show for `CC(C)N1C(=O)CCC1C(=O)N1CCN(c2ccc(F)cc2)CC1` (configuration not stated)?
SUMO Mot1 rescue: 3; NSD2 HMT inh: 0; CDK5 inh: -1; CASP6 VEID inh: 0; N-glyco inh: 3

Results for CC(C)Cn1c(N)c(C=O)c(=O)n(C)c1=O ?
SUMO Mot1 rescue: -6; NSD2 HMT inh: -3; CDK5 inh: -2; CASP6 VEID inh: 0; ALR H2O2 inh: 100*; N-glyco inh: 1

What do the screens show for `O=C(c1cccnc1)N1C[C@H]2[C@@H](c3ccccc31)[C@H](CO)N2CC1CCCC1`?
CASP6 VEID inh: 0

How did CC(=O)NNc1nc(-c2ccc(NC(C)=O)cc2)cs1 do in these assays?
NSD2 HMT inh: 0; CDK5 inh: 0; CASP6 VEID inh: 2; ALR H2O2 inh: 99*; N-glyco inh: 1

What do the screens show for `Cc1ccc2c(CNCc3ccccc3)cc(=O)oc2c1`?
SUMO Mot1 rescue: -7; NSD2 HMT inh: 9; CDK5 inh: 0; CASP6 VEID inh: 0; ALR H2O2 inh: -8; N-glyco inh: 29*

Results for COC(=O)c1ccc(NC(=O)CSCc2ccccc2)cc1 ?
SUMO Mot1 rescue: 25; NSD2 HMT inh: -4; CDK5 inh: 0; ALR H2O2 inh: 99*; N-glyco inh: 0

How did CCC(=O)N1CCc2cc(S(=O)(=O)CCC(=O)Nc3ccc(C)cn3)ccc21 do in these assays?
SUMO Mot1 rescue: -15; NSD2 HMT inh: -2; CDK5 inh: -3; ALR H2O2 inh: 99*; N-glyco inh: 1

Results for Cc1noc(C)c1S(=O)(=O)Nc1ccc2c(c1)C(=O)N([C@@H](C)CO)C[C@@H](C)[C@H](CN(C)S(=O)(=O)c1cccs1)O2 ?
CASP6 VEID inh: 1

What do the screens show for `O=Nc1c(O)c2ccccc2c2ccccc12`?
SUMO Mot1 rescue: 664*; CDK5 inh: 1; CASP6 VEID inh: -1; N-glyco inh: -23

What do the screens show for `CCc1c(O)nc(SCC(=O)NC(C)(C)C)n(-c2ccccc2)c1=O`?
SUMO Mot1 rescue: 0; NSD2 HMT inh: 4; CDK5 inh: 0; ALR H2O2 inh: 52; N-glyco inh: 0

How did COC(CNC(=O)C(=O)NCC1OCCN1C(=O)c1ccc(Cl)cc1)OC (configuration not stated) do in these assays?
SUMO Mot1 rescue: 7; CDK5 inh: 0; CASP6 VEID inh: 3; ALR H2O2 inh: 1; N-glyco inh: 2

What do the screens show for `Cn1c(SCC(=O)Nc2ccc(C(N)=O)cc2)nc2c(c1=O)SCC2`?
SUMO Mot1 rescue: -1; NSD2 HMT inh: -1; CDK5 inh: 3; CASP6 VEID inh: 8; ALR H2O2 inh: 99*; N-glyco inh: 1

What do the screens show for `O=C(CCc1ccccc1)OCC(=O)c1ccc([N+](=O)[O-])cc1`?
SUMO Mot1 rescue: -4; NSD2 HMT inh: 1; CDK5 inh: 1; CASP6 VEID inh: -1; ALR H2O2 inh: -2; N-glyco inh: 0

Results for CC(C)NC(=O)N(C)C[C@@H]1Oc2ncc(C#Cc3ccc(F)cc3)cc2C(=O)N([C@@H](C)CO)C[C@@H]1C ?
CASP6 VEID inh: -1

What do the screens show for `CCc1cccc(CC)c1NC(=O)/C(C#N)=C/c1ccccc1C(F)(F)F`?
SUMO Mot1 rescue: -14; NSD2 HMT inh: -3; CDK5 inh: 0; ALR H2O2 inh: -53; N-glyco inh: 69*

Results for CCOc1cc(/C=N/NC(=O)Nc2ccccc2)ccc1O ?
SUMO Mot1 rescue: 4; NSD2 HMT inh: -1; CDK5 inh: -1; CASP6 VEID inh: 3; ALR H2O2 inh: 99*; N-glyco inh: -1

What do the screens show for `CCOC(=O)c1cc(NCc2cccs2)ccc1N1CCOCC1`?
SUMO Mot1 rescue: -3; NSD2 HMT inh: 8; CDK5 inh: 1; CASP6 VEID inh: 1; ALR H2O2 inh: 99*; N-glyco inh: -1

What do the screens show for `CN1C(=O)c2cc(NC(=O)c3cccs3)ccc2OC[C@@H]2O[C@@H](CC(=O)N3CCCCC3)CC[C@H]21`?
CASP6 VEID inh: 1

How did O=C(C[C@H]1C[C@H]2c3cc(NC(=O)Cc4ccncc4)ccc3O[C@H]2[C@H](CO)O1)NCc1cccc(F)c1 do in these assays?
CASP6 VEID inh: 7

Results for CO[C@H]1CN(C)C(=O)c2cc(NC(=O)c3ccccc3F)ccc2OC[C@@H](C)N(C)C[C@@H]1C ?
CASP6 VEID inh: 16

Results for COc1ccc(NC2CCCN(C(=O)CCc3cccc(F)c3)C2)cc1 (configuration not stated) ?
SUMO Mot1 rescue: -5; NSD2 HMT inh: 10; CDK5 inh: -2; CASP6 VEID inh: -4; ALR H2O2 inh: 99*; N-glyco inh: 1

What do the screens show for `c1cc(CNc2ccc(N3CCOCC3)cc2)ccn1`?
SUMO Mot1 rescue: -4; NSD2 HMT inh: 3; CDK5 inh: 0; ALR H2O2 inh: 99*; N-glyco inh: 3

How did CCOCCCN(C(=O)c1snc(C(N)=O)c1N)C(C(=O)NCCC(C)C)c1ccc(C)cc1 (configuration not stated) do in these assays?
NSD2 HMT inh: 0

Results for Cc1ccc(Nc2cc(C)nn2-c2nc(C)cc(=O)[nH]2)cc1 ?
SUMO Mot1 rescue: 22; CDK5 inh: -2; ALR H2O2 inh: 92*; N-glyco inh: -18

What do the screens show for `Nn1c(SCC(=O)Nc2ccc3c(c2)OCO3)nncc1=O`?
SUMO Mot1 rescue: 13; NSD2 HMT inh: -1; CDK5 inh: 0; CASP6 VEID inh: -4; ALR H2O2 inh: 98*; N-glyco inh: -1

What do the screens show for `O=C(C[C@H]1CC[C@H](NC(=O)c2ccncc2)[C@@H](CO)O1)NCc1ccncn1`?
CASP6 VEID inh: 1

What do the screens show for `O=C(CSc1nncn1-c1ccccc1)Nc1ccc(N2CCOCC2)cc1`?
SUMO Mot1 rescue: 219; NSD2 HMT inh: 1; CDK5 inh: -1; ALR H2O2 inh: 99*; N-glyco inh: 0

How did Cc1cccc(NC(=O)CCc2nc3sc4c(c3c(=O)[nH]2)CCCC4)n1 do in these assays?
SUMO Mot1 rescue: 261; NSD2 HMT inh: 3; CDK5 inh: 2; CASP6 VEID inh: 5; ALR H2O2 inh: 71; N-glyco inh: 3

How did O=C(N[C@H]1CC[C@H](CCNS(=O)(=O)c2ccccc2)O[C@H]1CO)c1cnccn1 do in these assays?
CASP6 VEID inh: 0
